The whole screen tested about 310,000 compounds, of which about 1,000 (0.32%) were called active. The list is a sample of the results. Potency and affinity values are given separately. Values without a mark were called inactive. No rule for the calls is given here.

The nature of this test: PhoP regulon inhibitors, Salmonella typhi PhoP promoter GFP reporter, confirmatory (AID 1850).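 Also: 0% = induced wells with vehicle and 100% = uninduced wells.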 Particulars: fluorescence, 4 h, at 50 µM, hits give high values.
Consider `COc1cc(Nc2nc3ccccc3nc2NS(=O)(=O)c2ccc([N+](=O)[O-])cc2)cc(OC)c1OC`, for which the inhibition was 6.03%. For `CN(Cc1ccccc1)CC(O)COc1ccc(CNCCc2cccnc2)cc1` (centres undefined) the value was 9.53%; for `Cc1ncc(CCl)c2c1OC(C)(C)OC2`, 5.02%; for `COc1ccc(NC(=O)NCc2cccnc2)c(OC)c1`, -7.58%. `O=C(Cc1ccccc1)Nc1nccs1`: the inhibition is -0.57%. Take `Cc1cc(OC(C)C(=O)N2C[C@H]3C[C@@H](C2)c2cccc(=O)n2C3)c2c(C)c(C)c(=O)oc2c1` (some centres undefined): the inhibition is -6.28%.

As to `CC(C)Cc1nnc(NC(=O)CCC(=O)N2CCN(c3ccccn3)CC2)s1`, the inhibition is -13%. For the molecule `O=[N+]([O-])c1cccnc1NCCc1c[nH]c2ccccc12`, the inhibition is -3.53%. As to `Cc1cc(NC(=O)CSCC(=O)N2CCN(c3cccc(C(F)(F)F)c3)CC2)no1`, the inhibition was 6.28%.

For `CCOC(=O)N/N=C(\C)c1ccc(C)o1`, the inhibition was -8.47%.

For the molecule `O=C(N/N=C/C=C/c1ccccc1[N+](=O)[O-])c1cccs1`, the inhibition was -2.89%. On to `O=C(N/N=C/c1ccc([N+](=O)[O-])o1)c1ccc2c(c1)OCO2`, for which the inhibition was 3.54%.

For the molecule `CCCC(=O)Nc1ccc(C(=O)N/N=C/c2ccc([N+](=O)[O-])o2)cc1`, the inhibition was 14.4%. For `O=C(N/N=C/C=C/c1ccc([N+](=O)[O-])cc1)c1cccs1`, the inhibition is 6.74%.

Take `NC(=O)N/N=C/c1ccc([N+](=O)[O-])o1`: the inhibition was 1.06%. With `C/C(=N/NC(=O)C(O)(c1ccccc1)c1ccccc1)c1ccc([N+](=O)[O-])o1`, the inhibition was -14%. For the molecule `O=C(CN1CCCCCCC1)N/N=C/c1ccc([N+](=O)[O-])o1`, the inhibition was 8.07%. For `COc1ccc(C2C(C(C)=O)=C(O)C(=O)N2Cc2ccccc2)c(OC)c1` (centres undefined), the inhibition is -1.09%. The value for `Cc1ccc([C@@H]2[C@@H]3C(=O)N(C)C(=O)[C@@H]3[C@]3(Cc4ccccc4)C(=O)N(Cc4ccccn4)CC(=O)N23)o1` was 5.99%. `COc1ccccc1N1CCN(C2CCCN(C(=O)c3cc(C4CC4)on3)C2)CC1` (centres undefined): the inhibition is -1.91%. The value for `O=C(C[n+]1cc(-c2ccccc2)n2c1CCCCC2)c1ccc(Br)cc1` was -5.28%; that for `CCOC(=O)N1CCN(C(=O)c2cn(CC)c3ccc(S(=O)(=O)N4CC(C)CC(C)C4)cc3c2=O)CC1` (centres undefined) was -8.02%. For `O=C(COC(=O)CCN=C1NS(=O)(=O)c2ccccc21)NC1CCCCCCC1` the value was 2.68%. Regarding `COc1cccc(NC(=S)NC(=O)Cc2ccc(Cl)cc2)c1`, the inhibition was -3.77%.

One may read the inhibition as the drop in the measured response relative to a control, in per cent.

The values are drawn from PubChem BioAssay AID1850 (Southern Research Specialized Biocontainment Screening …, 2009).
